B1: design_609_7ee6ce64-4629-41e8-bcb4-ba0da017284d_21_dldesign_0_cycle1_af2pred (protein)
chain: SLEEELNKKKTEELIEEGIKALKEYAEKGKLEEGKAIASKKVQEAFDLGYEEGREAARKVREAYDKLAKEIEKKKA
B2: design_609_7ee6ce64-4629-41e8-bcb4-ba0da017284d_81_dldesign_0_cycle1_af2pred (protein)
chain: SKALADALRAAQRALRALGRRAAALDPALAAEVTAALFAVYDQSTAEAAKAAADAAVAAATARIAALEAAA
B3: design_608_fd41b8f9-4da9-4c78-93ec-aaa316ed4933_2334_dldesign_0_cycle1_af2pred (protein)
chain: MTPEEKQEMVKQAVELVKNAKGAFDALEAADLIIEAYEKDPEAGKQAIEAAKAEAEKKIKENPLLGKTALRMIENAEIAMKNLE
B4: design_608_fd41b8f9-4da9-4c78-93ec-aaa316ed4933_1539_dldesign_0_cycle1_af2pred (protein)
chain: SKRKEAARIAAEIVRRGHRIGAALARTIGPAAGAATEATLEELADLALEDPEKGRELGEAAVAAAEAAIAAARAA
B5: design_608_fd41b8f9-4da9-4c78-93ec-aaa316ed4933_1151_dldesign_0_cycle1_af2pred (protein)
chain: SMAEEEKKEKEKKKAETLALNAKGLEAIDKGDFTTAAKLYEKAAEVAPTEELKKRAEKGAKAMKKLEKAAKE
B6: design_608_fd41b8f9-4da9-4c78-93ec-aaa316ed4933_1350_dldesign_0_cycle1_af2pred (protein)
chain: SEAYKEFHEALQYATDAGYEYAKNPEEGKKELAKAEEHLKKAEELADPETAAKMREIYERRLAREKERAERLKKERN
B7: design_608_fd41b8f9-4da9-4c78-93ec-aaa316ed4933_2243_dldesign_0_cycle1_af2pred (protein)
chain: DEAKKEAAKAAQKAYEAIAEAEQAIRSGNAEELKKAAEEAKKAAKEAEKAAKKSKDKEVKEELKRVAKKAKEAAKKAKEAAKKLEA
B8: design_608_fd41b8f9-4da9-4c78-93ec-aaa316ed4933_1451_dldesign_0_cycle1_af2pred (protein)
chain: GSAAAAAAAAAAAIQAQQDKAMEYADEIYEKISKEVGKSTGIKVASDAFSYAMKTDFETGKKYGEEKEIKVIKEAKKK
B9: design_608_fd41b8f9-4da9-4c78-93ec-aaa316ed4933_1810_dldesign_0_cycle1_af2pred (protein)
chain: MEELKKVVEETKEYAKKLIESDGFSLVGKSAYEAAEKALKEGNLEKAKEIYEKTKKMYERAEEYEKLAEEREKKYL
B10: design_608_fd41b8f9-4da9-4c78-93ec-aaa316ed4933_2496_dldesign_0_cycle1_af2pred (protein)
chain: EEEVREEAERIRERAKEIAEKAKKLAEEAEKDPSKAKEAEEKSRKLAEELRELGERARELGDEEAARAAAEAAAVAHEARAEAYAIAN
B11: design_608_fd41b8f9-4da9-4c78-93ec-aaa316ed4933_1996_dldesign_0_cycle1_af2pred (protein)
chain: AEKAKELREQAEKLREEARKYAEYAPPEVVHELYQAAAESISYFNLAEKGEATEEQIKEGEEAFKKLKELTEEIKERAKKAEEEA
B12: design_608_fd41b8f9-4da9-4c78-93ec-aaa316ed4933_1926_dldesign_0_cycle1_af2pred (protein)
chain: DAEEEAKKLKEEAEKKLKEIKQMAKDGTATVEEIEKERKEGIEALKKAAKLVPEKKEEYAKLAEEIVEAYSDAYYESLKKERE
B13: design_608_fd41b8f9-4da9-4c78-93ec-aaa316ed4933_2434_dldesign_0_cycle1_af2pred (protein)
chain: AAEEAIKKAKKIVEEAVKIMEEAGKKNPEYKEEFEKKNKKIKELLKEAEKLVKEGKKEEGIKTAVKAAHEAREAKAEAEWILRRN
B14: design_608_fd41b8f9-4da9-4c78-93ec-aaa316ed4933_2160_dldesign_0_cycle1_af2pred (protein)
chain: MEEKAKKYLEAAKKAKKYAEYAAKIDKEAAEKAKEAAKLLEEAAKLYLEGADEEEIEKASKKAAEKLGEARFEYNVVKQKEKRK
B15: design_608_fd41b8f9-4da9-4c78-93ec-aaa316ed4933_1719_dldesign_0_cycle1_af2pred (protein)
chain: DGYEKGKAVAERFKEDAEKIGNTEAAAEGLELLAEQWKAYAEKNTPEEAKEANKAAKEFKEEAKKYKEKAKA
B16: design_608_fd41b8f9-4da9-4c78-93ec-aaa316ed4933_2157_dldesign_0_cycle1_af2pred (protein)
chain: SELEEEIKKLAKELNEAIMKLADLASPEETREAAKKALEAKKLAKEDPEKGLEKLKEALKETKKLLEKAEKEN
B17: design_608_fd41b8f9-4da9-4c78-93ec-aaa316ed4933_2208_dldesign_0_cycle1_af2pred (protein)
chain: AAAAAAKAKALADAAKKAAKEYVKYAKEEDPEKGRKLLYEDMKKAYALAKADPALAPAAKEIAKIAQEAFQEIADIIGEKK
B18: design_608_fd41b8f9-4da9-4c78-93ec-aaa316ed4933_2179_dldesign_0_cycle1_af2pred (protein)
chain: MKEEEAKKAIEEAKKAIKEAREVGKELAKKDPSKKAFVDEAAKKLHELREKLAEAESLLKKDPEKAKKLAEEVKKKAKEIKKELEKA
B19: design_608_fd41b8f9-4da9-4c78-93ec-aaa316ed4933_1306_dldesign_0_cycle1_af2pred (protein)
chain: GKEEAEKILKEAKAKLDALAKENPALAPLAAEAKERIEKKYKKAIEADEKDPKQGKAAAEALKEFAKNAVAAVEKKK
B20: design_608_fd41b8f9-4da9-4c78-93ec-aaa316ed4933_1483_dldesign_0_cycle1_af2pred (protein)
chain: METKRLSEAHRIAVRAAQAAGAAATTAAEKAAIAAAKFQAVDSDPEELIAILRATGAAFPKQAPHFDAAVAEIEKAIEEY
B21: design_608_fd41b8f9-4da9-4c78-93ec-aaa316ed4933_1401_dldesign_0_cycle1_af2pred (protein)
chain: MEEEAKKYVEYTKKKAEEAKKNAKKAKEAGASQEAIQLFIDAAQYYLLAASAAENSPKYLPYAKEETKKGEELLKKGKKLFEEE
B22: design_609_7ee6ce64-4629-41e8-bcb4-ba0da017284d_91_dldesign_0_cycle1_af2pred (protein)
chain: SDLENNKKALQYAEAAAEAAEFGSLKAAQGLLKKAAELATDEETKKLLLEAAEKEDLKELLKLAKEAAKKLKKNVE
B23: design_608_fd41b8f9-4da9-4c78-93ec-aaa316ed4933_2275_dldesign_0_cycle1_af2pred (protein)
chain: MEKVKEEAEKLREEAEKAAKAGDVKAVSEAAHKLAELAAEAERESEEAGKVAREALRELREEAKAALAKRAAAAAA
B24: design_608_fd41b8f9-4da9-4c78-93ec-aaa316ed4933_1798_dldesign_0_cycle1_af2pred (protein)
chain: NEAIKEAEKAAKEAKEAYKKAGEVSGETEKAERMIKRVEELLEAGKKDPSKAEKYKAQIEALRDHAKEVLKKAEAKKKA
B25: design_608_fd41b8f9-4da9-4c78-93ec-aaa316ed4933_1545_dldesign_0_cycle1_af2pred (protein)
chain: GSSVHKELADKLKKAIEEGEAAAKAGDVEKGKQIYADALGEVLGYPEASRQKLLDLPAKEGYEKAKKLLTNAYDGLSSLAKK
B26: design_608_fd41b8f9-4da9-4c78-93ec-aaa316ed4933_1906_dldesign_0_cycle1_af2pred (protein)
chain: DVKKEAEKLRDKGKERAKRRLEDAKKISPQYAEAAYEALEQASKNAKKLAEKYPEAKEIYEELAKYFEEQAKKAKEIAE
B27: design_608_fd41b8f9-4da9-4c78-93ec-aaa316ed4933_2418_dldesign_0_cycle1_af2pred (protein)
chain: NKLLKEAIEALKKGIEAAKKGDLMEAQAYFTEARFYAEKYAKENPEYKEKAEKAAELAKEAIKTNGTPEAIKLAEEARKLLEEI
B28: design_608_fd41b8f9-4da9-4c78-93ec-aaa316ed4933_1632_dldesign_0_cycle1_af2pred (protein)
chain: EAEKKFKEAKKLASEAAEKLATLAAEAAFKGKEELAKEAREALKKLREKGKEAEKLYKEDPEKAAKVLKKAAEEALKKAEKLEKEL
B29: design_609_7ee6ce64-4629-41e8-bcb4-ba0da017284d_123_dldesign_0_cycle1_af2pred (protein)
chain: GAKAVAAAAHDGYQAIAEASKDAEELKKAEEAGLKAVEETGKATGDTATAKAAKERLKRYADRELKKSKKKEEEKKKKLLE
B30: design_608_fd41b8f9-4da9-4c78-93ec-aaa316ed4933_1455_dldesign_0_cycle1_af2pred (protein)
chain: HMSELTKKTSDVISEAVKTSREAVKEAEKKDPALGEKLKEFYTKALLDAQDGDPFKGATELLKKAKADLAAVKAS
B31: design_608_fd41b8f9-4da9-4c78-93ec-aaa316ed4933_2397_dldesign_0_cycle1_af2pred (protein)
chain: RDKLLMYVAAVRGAARIAKDDPEKGKEALEIETEELVEVMAKASEEEAAEAKELAVAAAAEVDPEIAEWVRKFIEEKLKEKR
B32: design_608_fd41b8f9-4da9-4c78-93ec-aaa316ed4933_2202_dldesign_0_cycle1_af2pred (protein)
chain: DEYLKEAEKVYKETKKVIEEAKKKEKEEALKEIAKATQEATMKLTELAAEAAREGDKETAEKIRELRRELIEYATKVAEEVKAK
B33: design_608_fd41b8f9-4da9-4c78-93ec-aaa316ed4933_2353_dldesign_0_cycle1_af2pred (protein)
chain: SNKEEADLLRELARAAKAAGAALAALAAADPSEAARAAALKAEFSQALFDAADGKLNEAEIKAIIARMEAVAAAA
B34: design_608_fd41b8f9-4da9-4c78-93ec-aaa316ed4933_1103_dldesign_0_cycle1_af2pred (protein)
chain: SPQAAADALRAAQRLLREAGARAEAAGAQEAADLLRQASFALAGTGADEALALIDAAAAAYPEVAPLLDEARAAARAYGELLN
B35: design_608_fd41b8f9-4da9-4c78-93ec-aaa316ed4933_1393_dldesign_0_cycle1_af2pred (protein)
chain: STVEEALAAAKKNIAAAKAAAAAGDFAAAAAALHEARENVSVIYANDKEKGEELRKEVTAVRAEIRAKEEAA
B36: design_608_fd41b8f9-4da9-4c78-93ec-aaa316ed4933_1756_dldesign_0_cycle1_af2pred (protein)
chain: AQKAVAEAAQAALIAKSAADVSKNIDAETLEEIAKEAKKAAEKAEKEAPEAKEVIEPAKKEAEKLEKIAKEKKA
B37: design_609_7ee6ce64-4629-41e8-bcb4-ba0da017284d_97_dldesign_0_cycle1_af2pred (protein)
chain: NKLEEAKKAVKKLKELAKKAKEVAKDLKKTEELVKKAEEEYKKAIKLAREAAKEGDEETKKEAKKLAEEAHEAYNEALLALVKARE
B38: design_608_fd41b8f9-4da9-4c78-93ec-aaa316ed4933_1790_dldesign_0_cycle1_af2pred (protein)
chain: MEFIKEVSKKVHDTRFYLDSVALKASEEDRKKLEEMRKEVGELMLKAQKAYKEDPEEGKKLAEEALKKAEEAYKYAKSIEE

Target: VTCN1, Q7Z7D3
Sequence (Q7Z7D3 whole entry): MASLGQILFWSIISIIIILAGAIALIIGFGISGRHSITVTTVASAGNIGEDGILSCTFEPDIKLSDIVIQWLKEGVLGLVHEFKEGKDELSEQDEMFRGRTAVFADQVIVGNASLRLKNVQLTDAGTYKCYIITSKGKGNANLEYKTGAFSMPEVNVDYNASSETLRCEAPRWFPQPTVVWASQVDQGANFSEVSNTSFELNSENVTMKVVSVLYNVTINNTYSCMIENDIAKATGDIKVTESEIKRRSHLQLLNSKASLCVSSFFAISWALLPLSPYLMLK

Binding in a display sort, inactive:
B1 not found
B2 not found
B3 not found
B4 not found
B5 not found
B6 not found
B7 not found
B8 not found
B9 not found
B10 not found
B11 not found
B12 not found
B13 not found
B14 not found
B15 not found
B16 not found
B17 not found
B18 not found
B19 not found
B20 not found
B21 not found
B22 not found
B23 not found
B24 not found
B25 not found
B26 not found
B27 not found
B28 not found
B29 not found
B30 not found
B31 not found
B32 not found
B33 not found
B34 not found
B35 not found
B36 not found
B37 not found
B38 not found
